Screening data deposited in PubChem BioAssay by National Center for Advancing Translational Sciences (NCATS).
TDP1 cell CPT: qHTS for Inhibitors of human tyrosyl-DNA phosphodiesterase 1 (TDP1): qHTS in cells in presence of CPT; chicken DT40 Tdp1-/-;hTDP1 cells + 20 nM CPT, ATP luminescence, 48 h; Potency, µM (top dose mostly 46.2 µM), inactives show at the top dose activity change, negative = growth inhibition, actives largely listed as inhibitors; 420,000 compounds, 12% hits; AID 686979, 2013; further: potency means the concentration at half of the fitted maximal effect; nearly all actives have a fitted effect of over 55% in size
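Cell growth measured by CellTiter-Glo luminescence after a minimum 48 h, 37 C compound exposure with 20 nM CPT in Tdp1-knockout DT40 cells stably expressing hTDP1, seeded 400/well; qHTS titration format.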
IL-1B inflam inh: qHTS for Inhibitors of Inflammasome Signaling: IL-1-beta AlphaLISA Primary Screen; THP-1 LPS/ATP IL-1B secretion, AlphaLISA, 16 h; hits give low values; activity change, % at 57.5 µM; 360,000 compounds, 4.7% hits; in the data active means activity change below about -50%; inconclusive means mostly about -30% to -49%
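Secreted IL-1B measured by AlphaLISA bead assay after 16 h compound exposure of THP-1 cells; compounds (final up to 57.5 uM) added 1 h before LPS (250 ng/mL) and ATP (1.25 mM) stimulation; lower signal means less secretion.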
uPA generation: qHTS for Inhibitors of Cell Surface uPA Generation | Potency, µM (top dose mostly 38.3 µM), without a hit: at the highest dose activity change, negative = inhibition, most hits filed as inhibitors | 330,000 compounds, 0.31% hits | AID 540303, 2011 | cell surface uPA generation assay, qHTS; active means well fitted inhibition curve with a large enough effect; inconclusive means small, poorly fitted or top-dose-only effect; inactive means no such curve, though single readings can be large or run the other way; tested in mouse RAW 264.7 cells; further: potency means the concentration at half of the fitted maximal effect; nearly all actives have a fitted effect of over 55% in size
HT1080-NT tox: qHTS for induction of synthetic lethality in tumor cells producing 2HG: qHTS for the HT-1080-NT fibrosarcoma cell line; HT-1080-NT fibrosarcoma viability, CellTiter-Glo ATP luminescence, 48 h; Potency, µM (series often up to 46.1 µM), for the others: at the top dose activity, negative = less viability, most hits filed as cytotoxic; 360,000 compounds, 1.6% hits; AID 686970, 2013;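 further: NT is the 2HG producing partner of a matched IDH1 knockdown line; potency means the concentration at half of the fitted maximal effect; 0% = DMSO-treated cells and -100% = media-only wells without cells; nearly all actives have a fitted effect of over 55% in size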
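Compounds were tested in concentration-response format on HT-1080-NT cells for 48 hours at 37 degrees C. Cell viability came from CellTiter-Glo luminescence; curves were classified by r2, response magnitude and activity.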
HT1080 IDH1KD tx: qHTS for induction of synthetic lethality in tumor cells producing 2HG: qHTS for the HT-1080-IDH1KD cell line; 360,000 compounds, 2% hits; Potency, µM (series often up to 46.1 µM), inactives show top-dose activity, negative = toxicity, usual class: cytotoxic; HT-1080 IDH1 knockdown viability, ATP luminescence, 48 h;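 further: potency means the concentration at half of the fitted maximal effect; 0% = DMSO wells and -100% = cell-free medium wells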
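HT-1080-IDH1KD cells (IDH1 knocked down), 750/well in RPMI with 5% FBS, treated with compound 48 h at 37 degrees C. Viability by CellTiter-Glo luminescence, normalised to DMSO and no-cell wells; concentration-response curves classed.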
DT40 TDP1 no CPT: qHTS for Inhibitors of human tyrosyl-DNA phosphodiesterase 1 (TDP1): qHTS in cells in absence of CPT; DT40 Tdp1-/- hTDP1 cells, no CPT, ATP luminescence, 48 h; Potency, µM (titrated, usually from 46.2 µM), without a hit: at the highest dose activity change, negative = growth inhibition, hits mostly inhibitors; 420,000 compounds, 15% hits; further: potency means the concentration at half of the fitted maximal effect; nearly all actives have a fitted effect of over 55% in size
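Camptothecin absent (DMSO only). Human TDP1-complemented DT40 knockout cells, 400 cells/well, 37 °C for minimum 48 hr; ATP measured via CellTiter-Glo, 30 min dark incubation, luminescence.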
The depositor's hits bear a star; ? = inconclusive; . = no result given; [ ] = dose if it differs, or a comment. Shown are actives, neighbours in structure and some others; about 19% of the full set was active somewhere. Unless noted, the call rests on the fitted dose curve; in most records, active means well fitted curve in the direction sought with a large enough effect; inconclusive means small, poorly fitted or top-dose-only effect, or another doubt; inactive means no such curve, though single readings can be large; an effect the other way counts as inactive or inconclusive. Unless noted, on the % scale 0 is the no-effect control and ±100 the full control effect.

SMILES	TDP1 cell CPT	IL-1B inflam inh	uPA generation	HT1080-NT tox	HT1080 IDH1KD tx	DT40 TDP1 no CPT
CC(=O)Nc1cccc(NC(=O)Nc2cccc(F)c2)c1	-14%	-3	-5%	5%	1%	?
Clc1ccc2c(c1)C(N1CCNCC1)Cc1ccccc1S2 (configuration not stated)	?	-100*	-7%	?	18µM*	23µM*
CCOc1ccc(OCCC(=O)N(CCC2=CCCCC2)c2c(N)n(Cc3ccccc3)c(=O)[nH]c2=O)cc1	16µM*	-2	-3%	-9%	-22%	?
Cc1ccc2nc(NC(=O)C3CCN(S(=O)(=O)c4cnc[nH]4)CC3)sc2c1	?	-19	11%	-4%	-7%	16µM*
COc1ccccc1-n1c(=O)oc2ccc(Cl)cc2c1=O	?	-20	-13%	2.9µM*	2.9µM*	16µM*
CC(C)c1nnc2n1N=C(c1ccc(Cl)cc1)CS2	-20%	-26	-17%	6%	-1%	-13%
COc1cc(Cn2c3ccc(NC(=O)CCc4ccc(O)cc4)cc3c(=O)n2C)ccc1F	?	0	.	?	?	21µM*
Cc1ccc(-n2nc(C(=O)N3CCN(c4ccccc4F)CC3)c(=O)n(C)c2=O)cc1	-9%	.	.	.	.	-14%
CN(Cc1ccccc1)S(=O)(=O)c1ccc2c(c1)CCC(=O)N2	11%	8	5%	3%	-1%	-22%
COc1cc(OC)cc(-c2c(Sc3ccccc3)c3cc(-c4ccc(SC)cc4)ccc3n2C)c1	-12%	24	.	0%	1%	-18%
CCSc1ncc(Cl)c(C(=O)Nc2nc3ccc(OC)cc3s2)n1	-22%	.	.	.	.	-21%
Cc1nnc(NC(=O)c2nc(S(=O)(=O)Cc3ccccc3)ncc2Cl)s1	9.2µM*	-103*	-2%	15µM*	21µM*	12µM*
COc1cc(OC)cc(Oc2ccc(S(=O)(=O)N3CCCCC3)cc2[N+](=O)[O-])c1	?	-99*	5%	-19%	-24%	?
Cc1ccc(-c2nnc(N3CCN(C(=O)Cn4c(=O)n(C)c5ccccc54)CC3)c3ccccc23)cc1	?	11	.	1%	-25%	16µM*
Cc1cccc2cc(/C=N/NC(=O)c3ccncc3)c(Cl)nc12	-3%	0	5%	8%	3%	15%
Cc1c(C(=O)Nc2ccc(F)cc2F)oc2ccc3c(c12)C(=O)CC(C)(C)O3	-28%	.	.	.	.	-10%
COc1ccc(OC)c(NC(=O)Cc2coc3cc(C)cc(C)c23)c1	?	3	.	1%	-1%	?
Cc1ccc(S(=O)(=O)N2CCOCC2)cc1NC(=O)COC(=O)c1cncc(Br)c1	-15%	-17	23%	-1%	-1%	20%
CCOC(=O)C1=C(C)NC(=O)CC1c1ccccc1OC (configuration not stated)	-25%	22	0%	2%	12%	1%
